Source: the supplement of paper PMC10849652
The full data set covers some 8,800 targets. This sample favours those with a hit. About 0.5% of all pairs of compound and target were hits. Values without a mark were called inactive.

Compound: CC1=C2C(=CC=C1)N=C(N(C2=O)C3=CC=CC=C3C)CN4C=NC5=C(N=CN=C54)N
Test: log2 fold change, soluble protein after heating vs DMSO (PISA); higher = thermal stabilisation; K562 lysate, 10 uM; active = over 0.2 and 3.5 SD of the protein, either way, in both replicates (recomputed)
Outline: (§1)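 Quantification was by TMTpro 16plex LC-MS/MS with equalised channel sums, applied to the supernatant after 21,000xg for 90 min. Samples were crude K562 extract at 1 mg/mL protein in PBS pH 7.4 with 1 mM MgCl2, treated with 10 μM compound for 30 min, heated for 3 min across 48°C-58°C, pooled and brought to 0.5% NP-40 at 4°C. Values are log-two fold changes in thermal stability relative to solvent controls, from duplicates.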

UniProt Q9UPW6, sequence (Q9UPW6 whole entry, looked up): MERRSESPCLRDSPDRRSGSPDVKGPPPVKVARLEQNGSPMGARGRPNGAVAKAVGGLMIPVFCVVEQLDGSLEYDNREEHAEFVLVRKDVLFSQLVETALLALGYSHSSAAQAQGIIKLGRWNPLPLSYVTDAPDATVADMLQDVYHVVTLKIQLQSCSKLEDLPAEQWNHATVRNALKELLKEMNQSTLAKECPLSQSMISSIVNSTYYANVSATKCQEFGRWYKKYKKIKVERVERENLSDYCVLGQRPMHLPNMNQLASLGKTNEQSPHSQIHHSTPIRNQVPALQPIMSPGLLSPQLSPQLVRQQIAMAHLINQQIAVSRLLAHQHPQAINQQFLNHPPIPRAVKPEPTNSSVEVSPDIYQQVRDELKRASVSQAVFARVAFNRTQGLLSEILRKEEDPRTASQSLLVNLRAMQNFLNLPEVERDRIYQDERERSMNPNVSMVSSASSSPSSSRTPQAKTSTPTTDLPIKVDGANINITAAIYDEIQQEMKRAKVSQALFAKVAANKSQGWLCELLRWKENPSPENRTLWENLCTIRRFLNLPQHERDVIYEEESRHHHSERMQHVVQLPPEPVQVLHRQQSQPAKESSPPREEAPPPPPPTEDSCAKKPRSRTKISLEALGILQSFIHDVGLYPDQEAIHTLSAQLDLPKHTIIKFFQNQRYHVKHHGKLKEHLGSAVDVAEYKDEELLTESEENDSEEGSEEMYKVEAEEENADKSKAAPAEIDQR
UniProt P28702, sequence (P28702 whole entry, looked up): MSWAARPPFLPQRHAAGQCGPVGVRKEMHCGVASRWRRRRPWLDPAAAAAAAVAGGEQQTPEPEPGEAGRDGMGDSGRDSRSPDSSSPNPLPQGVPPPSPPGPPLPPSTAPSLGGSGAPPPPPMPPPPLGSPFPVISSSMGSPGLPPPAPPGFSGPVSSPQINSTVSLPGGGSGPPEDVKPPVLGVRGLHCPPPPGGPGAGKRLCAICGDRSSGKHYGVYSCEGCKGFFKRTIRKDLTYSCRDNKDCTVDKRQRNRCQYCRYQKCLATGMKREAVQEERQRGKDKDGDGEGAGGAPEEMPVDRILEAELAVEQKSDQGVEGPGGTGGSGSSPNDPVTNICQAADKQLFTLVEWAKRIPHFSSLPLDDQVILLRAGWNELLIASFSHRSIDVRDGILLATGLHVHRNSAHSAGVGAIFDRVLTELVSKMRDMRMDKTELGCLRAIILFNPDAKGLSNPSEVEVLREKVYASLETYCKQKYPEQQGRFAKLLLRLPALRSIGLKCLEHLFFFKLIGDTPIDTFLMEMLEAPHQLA
UniProt Q99496, sequence (Q99496 whole entry, looked up): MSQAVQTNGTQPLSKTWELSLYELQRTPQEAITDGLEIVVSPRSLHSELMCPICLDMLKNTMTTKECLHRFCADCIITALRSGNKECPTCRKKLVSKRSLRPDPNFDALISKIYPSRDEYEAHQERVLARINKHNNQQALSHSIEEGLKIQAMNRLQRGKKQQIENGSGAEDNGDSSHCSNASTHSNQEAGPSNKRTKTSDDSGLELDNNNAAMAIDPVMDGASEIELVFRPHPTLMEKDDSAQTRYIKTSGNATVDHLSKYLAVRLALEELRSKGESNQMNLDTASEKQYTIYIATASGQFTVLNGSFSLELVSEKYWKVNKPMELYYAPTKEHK
UniProt Q9NTN9, sequence (Q9NTN9 whole entry, looked up): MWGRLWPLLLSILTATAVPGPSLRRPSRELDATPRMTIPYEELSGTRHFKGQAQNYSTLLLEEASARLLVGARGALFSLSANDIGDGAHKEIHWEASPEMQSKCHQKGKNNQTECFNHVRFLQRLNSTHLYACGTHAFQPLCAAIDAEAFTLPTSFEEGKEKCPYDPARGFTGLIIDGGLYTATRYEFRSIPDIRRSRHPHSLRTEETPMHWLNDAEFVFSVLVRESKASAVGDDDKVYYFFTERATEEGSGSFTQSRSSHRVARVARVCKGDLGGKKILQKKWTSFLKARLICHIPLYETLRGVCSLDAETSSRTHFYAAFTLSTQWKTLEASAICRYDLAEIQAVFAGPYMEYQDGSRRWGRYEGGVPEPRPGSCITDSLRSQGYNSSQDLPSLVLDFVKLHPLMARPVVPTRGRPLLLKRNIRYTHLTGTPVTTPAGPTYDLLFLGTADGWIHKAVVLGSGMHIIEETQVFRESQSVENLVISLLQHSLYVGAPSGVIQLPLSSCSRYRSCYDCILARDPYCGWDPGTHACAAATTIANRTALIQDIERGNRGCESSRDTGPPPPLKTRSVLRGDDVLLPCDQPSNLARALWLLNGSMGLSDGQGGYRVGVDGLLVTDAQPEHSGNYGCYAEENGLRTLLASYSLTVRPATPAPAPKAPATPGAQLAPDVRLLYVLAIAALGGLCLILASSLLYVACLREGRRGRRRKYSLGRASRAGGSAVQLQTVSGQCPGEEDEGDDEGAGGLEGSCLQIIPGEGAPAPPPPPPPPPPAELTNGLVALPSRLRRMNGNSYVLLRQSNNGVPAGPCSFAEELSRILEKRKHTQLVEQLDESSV
UniProt P78406, sequence (P78406 whole entry, looked up): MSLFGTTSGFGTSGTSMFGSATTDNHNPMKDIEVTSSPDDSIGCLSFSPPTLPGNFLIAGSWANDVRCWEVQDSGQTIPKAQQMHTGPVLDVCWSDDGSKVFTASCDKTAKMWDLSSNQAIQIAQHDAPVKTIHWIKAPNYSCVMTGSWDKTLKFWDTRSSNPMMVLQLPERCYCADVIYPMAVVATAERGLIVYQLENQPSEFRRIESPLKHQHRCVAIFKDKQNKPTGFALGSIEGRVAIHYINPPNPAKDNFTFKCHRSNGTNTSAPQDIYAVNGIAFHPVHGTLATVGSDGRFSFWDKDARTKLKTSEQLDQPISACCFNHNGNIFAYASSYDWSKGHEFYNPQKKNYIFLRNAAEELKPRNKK
UniProt Q9NW64, sequence (Q9NW64 whole entry, looked up): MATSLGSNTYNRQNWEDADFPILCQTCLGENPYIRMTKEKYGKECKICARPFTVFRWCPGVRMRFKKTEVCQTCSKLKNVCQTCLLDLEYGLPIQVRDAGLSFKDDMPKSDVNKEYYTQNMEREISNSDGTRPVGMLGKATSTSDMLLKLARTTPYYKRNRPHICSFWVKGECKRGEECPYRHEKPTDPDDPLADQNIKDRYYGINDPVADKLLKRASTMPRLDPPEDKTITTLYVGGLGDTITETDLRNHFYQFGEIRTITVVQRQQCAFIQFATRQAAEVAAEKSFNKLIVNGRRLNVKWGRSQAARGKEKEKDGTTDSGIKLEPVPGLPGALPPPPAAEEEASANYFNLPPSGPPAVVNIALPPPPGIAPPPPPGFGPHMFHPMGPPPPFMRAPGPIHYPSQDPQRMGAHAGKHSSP
UniProt Q00765, sequence (Q00765 whole entry, looked up): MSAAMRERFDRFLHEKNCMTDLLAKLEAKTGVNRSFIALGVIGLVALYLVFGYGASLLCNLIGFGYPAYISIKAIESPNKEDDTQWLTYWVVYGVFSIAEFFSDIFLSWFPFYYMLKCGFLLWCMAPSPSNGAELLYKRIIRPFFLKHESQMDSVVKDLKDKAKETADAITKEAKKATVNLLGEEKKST
UniProt Q8TC12, sequence (Q8TC12 whole entry, looked up): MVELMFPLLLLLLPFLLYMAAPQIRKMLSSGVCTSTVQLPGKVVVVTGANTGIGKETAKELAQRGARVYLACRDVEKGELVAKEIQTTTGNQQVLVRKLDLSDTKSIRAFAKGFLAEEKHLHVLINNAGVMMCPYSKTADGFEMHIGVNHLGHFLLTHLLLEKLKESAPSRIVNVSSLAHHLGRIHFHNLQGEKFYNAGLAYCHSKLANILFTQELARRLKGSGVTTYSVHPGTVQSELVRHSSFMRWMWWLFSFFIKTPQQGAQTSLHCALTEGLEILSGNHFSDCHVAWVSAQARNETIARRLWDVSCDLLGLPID
UniProt Q9UPU9, sequence (Q9UPU9 whole entry, looked up): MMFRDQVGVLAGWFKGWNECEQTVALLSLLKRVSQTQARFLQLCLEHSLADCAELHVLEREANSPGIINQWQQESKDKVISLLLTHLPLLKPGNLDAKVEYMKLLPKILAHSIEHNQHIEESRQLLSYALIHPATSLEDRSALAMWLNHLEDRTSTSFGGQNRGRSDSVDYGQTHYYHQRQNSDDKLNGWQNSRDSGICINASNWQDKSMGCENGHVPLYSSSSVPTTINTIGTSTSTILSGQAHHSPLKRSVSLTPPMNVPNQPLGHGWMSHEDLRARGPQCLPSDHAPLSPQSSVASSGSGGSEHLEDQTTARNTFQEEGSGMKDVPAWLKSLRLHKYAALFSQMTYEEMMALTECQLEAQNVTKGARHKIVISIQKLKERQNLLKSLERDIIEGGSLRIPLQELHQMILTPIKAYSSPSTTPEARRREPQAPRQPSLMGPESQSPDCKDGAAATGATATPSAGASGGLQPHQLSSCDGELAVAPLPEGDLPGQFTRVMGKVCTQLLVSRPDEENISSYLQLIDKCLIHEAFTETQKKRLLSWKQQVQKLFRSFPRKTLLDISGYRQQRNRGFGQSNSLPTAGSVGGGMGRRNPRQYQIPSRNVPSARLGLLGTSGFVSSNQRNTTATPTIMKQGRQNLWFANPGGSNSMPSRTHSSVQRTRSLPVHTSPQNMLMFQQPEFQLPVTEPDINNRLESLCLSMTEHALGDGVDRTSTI
UniProt Q7L0Q8, sequence (Q7L0Q8 whole entry, looked up): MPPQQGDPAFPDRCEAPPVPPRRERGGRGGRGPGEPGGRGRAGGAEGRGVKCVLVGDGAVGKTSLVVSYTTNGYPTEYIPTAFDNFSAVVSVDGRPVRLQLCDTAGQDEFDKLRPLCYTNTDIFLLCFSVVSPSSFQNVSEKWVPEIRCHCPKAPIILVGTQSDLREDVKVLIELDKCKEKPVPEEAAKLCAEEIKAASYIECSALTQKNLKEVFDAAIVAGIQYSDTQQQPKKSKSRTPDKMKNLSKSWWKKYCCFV
UniProt Q96E14, sequence (Q96E14 whole entry, looked up): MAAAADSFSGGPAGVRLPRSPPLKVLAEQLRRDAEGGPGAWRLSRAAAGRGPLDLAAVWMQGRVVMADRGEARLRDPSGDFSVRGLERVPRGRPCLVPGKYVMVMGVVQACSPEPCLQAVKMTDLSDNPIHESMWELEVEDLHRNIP

Row | Target | log2 fold change
1 | RBM22 (UniProt Q9NW64) | 0.036
2 | RPLP0P6 (UniProt Q8NHW5) | -0.002
3 | RHOU (UniProt Q7L0Q8) | 0.065
4 | RHBDD1 (UniProt Q8TEB9) | -0.117
5 | RAP1B (UniProt F5GZG1) | 0.023
6 | SEMA4G isoform 2 (UniProt Q9NTN9) | 0.105
7 | RNF168 (UniProt Q8IYW5) | 0.017
8 | RAE1 (UniProt P78406) | -0.005
9 | QSER1, A0A3B3IRW6 | 0.047
10 | RPL8 (UniProt P62917) | -0.031
11 | RDH11 (UniProt Q8TC12) | 0.064
12 | RPS6KA5 (UniProt O75582) | -0.084
13 | RUFY2 isoform 1 (UniProt Q8WXA3) | -0.087
14 | REEP5 (UniProt Q00765) | 0.028
15 | SAMD4A (UniProt Q9UPU9) | -0.01
16 | SATB2 (UniProt Q9UPW6) | -0.019
17 | S100A6 (UniProt P06703) | -0.084
18 | RXRB isoform 3 (UniProt P28702) | -0.151
19 | RMI2 (UniProt Q96E14) | -0.18
20 | RETREG2 (UniProt Q8NC44) | 0.084
21 | RNF2 (UniProt Q99496) | 0.03

Compound: Cc1sc2c(c1C)C(c1ccc(Cl)cc1)=N[C@@H](CC(=O)OC(C)(C)C)c1nnc(C)n1-2
Test: as above
Outline: as §1

Row | Target | log2 fold change
22 | RBM22 (UniProt Q9NW64) | 0.072
23 | RNF17 (UniProt Q9BXT8) | 0.129
24 | RALGAPB isoform 3 (UniProt Q86X10) | 0.189
25 | RNPC3 (UniProt Q96LT9) | -0.029
26 | RPLP0P6 (UniProt Q8NHW5) | -0.026
27 | RHOU (UniProt Q7L0Q8) | -0.1
28 | RAP1B (UniProt F5GZG1) | -0.019
29 | SEMA4G isoform 2 (UniProt Q9NTN9) | 0.021
30 | RYR1 (UniProt P21817) | -0.093
31 | SERAC1 (UniProt Q96JX3) | 0.11
32 | RNF168 (UniProt Q8IYW5) | 0.061
33 | RAD54L (UniProt Q92698) | -0.299
34 | RAE1 (UniProt P78406) | 0.07
35 | QSER1, A0A3B3IRW6 | -0.027
36 | RXRA (UniProt P19793) | 0.167
37 | RPL8 (UniProt P62917) | 0.066
38 | RDH11 (UniProt Q8TC12) | 0.069
39 | RPS6KA5 (UniProt O75582) | -0.024
40 | SEC16A isoform 3 (UniProt O15027) | -0.006
41 | REEP5 (UniProt Q00765) | 0.022
42 | SAMD4A (UniProt Q9UPU9) | -0.079
43 | SATB2 (UniProt Q9UPW6) | 0.021
44 | S100A6 (UniProt P06703) | -0.1
45 | RXRB isoform 3 (UniProt P28702) | -0.057
46 | SCNM1 (UniProt Q9BWG6) | -0.332
47 | RMI2 (UniProt Q96E14) | 0.079
48 | RNF2 (UniProt Q99496) | -0.091

Compound: c1ccc([C@@H]2C[C@H]2NC2CCNCC2)cc1
Test: as above
Outline: as §1

Row | Target | log2 fold change
49 | RBM22 (UniProt Q9NW64) | 0
50 | RNF17 (UniProt Q9BXT8) | 0.451
51 | RALGAPB isoform 3 (UniProt Q86X10) | 0.153
52 | RNPC3 (UniProt Q96LT9) | -0.034
53 | RPLP0P6 (UniProt Q8NHW5) | -0.027
54 | RHOU (UniProt Q7L0Q8) | -0.015
55 | RHBDD1 (UniProt Q8TEB9) | 0.039
56 | RAP1B (UniProt F5GZG1) | -0.282
57 | SEMA4G isoform 2 (UniProt Q9NTN9) | 0.066
58 | RNF24 isoform 2 (UniProt Q9Y225) | -0.115
59 | RYR1 (UniProt P21817) | -0.055
60 | SERAC1 (UniProt Q96JX3) | 0.065
61 | RNF168 (UniProt Q8IYW5) | -0.068
62 | RAD54L (UniProt Q92698) | -1.06 (active)
63 | RAE1 (UniProt P78406) | -0.022
64 | RBM45 (UniProt Q8IUH3) | -0.026
65 | RXRA (UniProt P19793) | -0.149
66 | RPL8 (UniProt P62917) | 0.032
67 | RDH11 (UniProt Q8TC12) | -0.085
68 | RPS6KA5 (UniProt O75582) | -0.017
69 | RUFY2 isoform 1 (UniProt Q8WXA3) | -0.111
70 | REEP5 (UniProt Q00765) | -0.092
71 | SAMD4A (UniProt Q9UPU9) | -0.03
72 | SATB2 (UniProt Q9UPW6) | -0.045
73 | RNASEH1 (UniProt O60930) | 0.11
74 | S100A6 (UniProt P06703) | 0.104
75 | RXRB isoform 3 (UniProt P28702) | 0.06
76 | SCNM1 (UniProt Q9BWG6) | 0.014
77 | RETREG2 (UniProt Q8NC44) | 0.004
78 | RNF2 (UniProt Q99496) | 0.343
